This is an account of results in the supplement of paper PMC7366291.

Common to all, as to details: 25 µM; exposure: 24-48 hpf
Test [1] deals with Danio rerio Tg(wt1b:EGFP) embryo, pronephros. Nature of the test: glomerular separation, fold change vs DMSO control; higher = glomeruli further apart (abnormal). In a few lines:
(§1)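 Features are reported as fold changes against the mean of same-day DMSO-treated embryos. Before that, values more than 2 SD away from the feature mean were excluded. The embryos, dechorionated Tg(wt1b:EGFP) zebrafish, had been exposed from 24 to 48 hpf at 28.5°C to 25 μM compound in 0.5% DMSO in HEPES-buffered E3 with 0.003% PTU, and distances and angles came from 16 manually set points on maximum projections of dorsal pronephros images in Fiji.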

The test system is the same in test [2]. Kind of test: glomerular width (mean of left and right), fold change vs DMSO control; higher = wider glomerulus. An outline of the steps:
as §1

Test [3] shares this test system. Kind of test: fraction of imaged embryos annotated as normal kidney; higher = less nephrotoxic; extreme values may be limits of the assay. An outline of the steps:
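Zebrafish embryos carrying Tg(wt1b:EGFP) were dechorionated and exposed to 25 μM compound (0.5% DMSO) between 24 and 48 hpf at 28.5°C. Their pronephroi were imaged by widefield fluorescence, and each embryo was classed by hand from maximum projections. The measure is the fraction of embryos per treatment falling in the normal-kidney category.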

Test [4] shares this test system. Kind of test: pronephric angle neck segment to proximal convoluted tubule (mean of left and right), fold change vs DMSO control; higher = larger pronephric angle. In a few lines:
as §1

Molecules are shown by their SMILES. Structures can show the parent of a compound that is named as a salt. ± gives the standard deviation or the standard deviation of the averaged measurements.

With `Cc1ccccc1OCC(O)CO` (stereo not drawn) [Mephenesin], the glomerular separation in test [1] was determined as 1.06 ± 0.57. This compound also gave a glomerular width in test [2] of 1.01 ± 0.012. The “fraction of imaged embryos annotated as normal kidney” value (“fraction of imaged embryos annotated” for short) in test [3] worked out at 0.917. In test [4], the “pronephric angle neck segment” value was 0.993 ± 0.033.

Take `C=CCc1ccccc1OCC(O)CNC(C)C` (stereo not drawn) [Alprenolol hydrochloride]: in test [1], the glomerular separation was found to be 0.823 ± 0.28. The glomerular width in test [2] came out at 1 ± 0.074. For the same compound, in test [3], the “fraction of imaged embryos annotated” value is 0.833. In addition, the “pronephric angle neck segment” value in test [4] was 1.07 ± 0.015.

The compound `CCCC1C(=O)N2C(N(C)C)=Nc3ccc(C)cc3N2C1=O` (stereo not drawn) [Azapropazone] came in with a glomerular separation in test [1] of 1.16 ± 0.34. Also, the glomerular width in test [2] was 0.984 ± 0.022. In addition, the “fraction of imaged embryos annotated” value in test [3] was found to be 0.917. For the same compound, in test [4], the “pronephric angle neck segment” value came out at 1.018 ± 0.0029.

`Cc1onc(-c2c(F)cccc2Cl)c1C(=O)N[C@@H]1C(=O)N2[C@@H]1SC(C)(C)[C@@H]2C(=O)O` [Flucloxacillin sodium] showed a glomerular separation in test [1] of 1.05 ± 0.33. In test [2], this compound yielded a glomerular width of 0.989 ± 0.024. The “fraction of imaged embryos annotated” value in test [3] was determined as 0.833. For the same compound, the “pronephric angle neck segment” value in test [4] was found to be 0.958 ± 0.025.

Regarding `COC(=O)Nc1nc2cc(C(=O)c3ccc(F)cc3)ccc2[nH]1` [Flubendazol], in test [1], the glomerular separation is 1.81 ± 0.69. Moreover, in test [2], the glomerular width worked out at 0.934 ± 0.034. Moreover, in test [3], the “fraction of imaged embryos annotated” value is 0.833. Further, the “pronephric angle neck segment” value in test [4] was 1.11 ± 0.15.

In test [1], `O=C(O)c1ccccc1OP(=O)(O)O` [Fosfosal] displayed a glomerular separation of 0.789 ± 0.23. Also, in test [2], the glomerular width was determined as 1.07 ± 0.022. Moreover, the “fraction of imaged embryos annotated” value in test [3] was found to be 0.833. Moreover, the “pronephric angle neck segment” value in test [4] was 0.9628 ± 0.0065.

`CO/N=C(\C(=O)N[C@@H]1C(=O)N2C(C(=O)OC(C)OC(C)=O)=C(COC(N)=O)CS[C@H]12)c1ccco1` (stereo partly drawn) [Cefuroxime axetil]: the glomerular separation in test [1] came out at 1.21 ± 0.5. This compound showed a glomerular width in test [2] of 1.02 ± 0.023. Moreover, in test [3], the “fraction of imaged embryos annotated” value was determined as 0.917. For the same compound, the “pronephric angle neck segment” value in test [4] came to 1.04 ± 0.088.

Compound `Cc1ncc([N+](=O)[O-])n1CC(O)CCl` (stereo not drawn) [Ornidazole] came in with a glomerular separation in test [1] of 0.923 ± 0.39. In test [2], this compound returned a glomerular width of 1.06 ± 0.028. Besides, the “fraction of imaged embryos annotated” value in test [3] came out at 0.75. Moreover, in test [4], the “pronephric angle neck segment” value is 0.985 ± 0.027.

In the case of `Nc1nc2c(ncn2COCCO)c(=O)[nH]1` [Acyclovir], the glomerular separation in test [1] was 1.05 ± 0.49. The same compound yielded a glomerular width in test [2] of 1.06 ± 0.041. The “fraction of imaged embryos annotated” value in test [3] turned out to be 0.583. Besides, in test [4], the “pronephric angle neck segment” value was found to be 0.888 ± 0.022.

As for `CCn1cc(C(=O)O)c(=O)c2cnc(N3CCNCC3)nc21` [Pipemidic acid], the glomerular separation in test [1] came out at 0.919 ± 0.32. In test [2], this compound yielded a glomerular width of 1.05 ± 0.013. In test [3], the “fraction of imaged embryos annotated” value was found to be 0.75. Besides, in test [4], the “pronephric angle neck segment” value is 0.9737 ± 0.0064.

Consider `CN(C)CCOC(=O)C(c1ccccc1)C1(O)CCCC1` (stereo not drawn) [Cyclopentolate hydrochloride], for which the glomerular separation in test [1] was determined as 0.745 ± 0.24. The compound further gave a glomerular width in test [2] of 0.9284 ± 0.0066. Also, the “fraction of imaged embryos annotated” value in test [3] is 0.75. Also, the “pronephric angle neck segment” value in test [4] turned out to be 1.02 ± 0.035.

`COc1cc2nc(N3CCN(C(=O)C4CCCO4)CC3)nc(N)c2cc1OC` (stereo not drawn) [Terazosin hydrochloride] showed a glomerular separation in test [1] of 0.764 ± 0.26. The same compound displayed a glomerular width in test [2] of 1.04 ± 0.027. Also, the “fraction of imaged embryos annotated” value in test [3] was 0.833. Moreover, the “pronephric angle neck segment” value in test [4] turned out to be 0.9878 ± 0.0069.

In test [1], `Nc1nc2[nH]cc(CCc3ccc(C(=O)N[C@@H](CCC(=O)O)C(=O)O)cc3)c2c(=O)[nH]1` [Pemetrexed disodium] displayed a glomerular separation of 0.831 ± 0.39. The glomerular width in test [2] is 1.08 ± 0.041. In addition, the “fraction of imaged embryos annotated” value in test [3] came out at 0.833. The “pronephric angle neck segment” value in test [4] stood at 0.972 ± 0.057.

In the case of `CC(C)C[C@H](NC(=O)[C@@H](O)[C@H](N)Cc1ccccc1)C(=O)O` [Ubenimex], in test [1], the glomerular separation was 1.12 ± 0.52. Further, in test [2], the glomerular width was found to be 1.01 ± 0.048. Further, the “fraction of imaged embryos annotated” value in test [3] was found to be 0.833. For the same compound, in test [4], the “pronephric angle neck segment” value turned out to be 1.01 ± 0.028.

Take `CN(C)c1ccc(O)c2c1C[C@H]1C[C@H]3[C@H](N(C)C)C(O)=C(C(N)=O)C(=O)[C@@]3(O)C(O)=C1C2=O` [Minocycline hydrochloride]: the glomerular separation in test [1] came out at 1.02 ± 0.2. This compound returned a glomerular width in test [2] of 1.02 ± 0.024. Moreover, the “fraction of imaged embryos annotated” value in test [3] was 0.8. Also, the “pronephric angle neck segment” value in test [4] amounted to 0.92712 ± 6.2e-05.

Consider `CNCCc1ccccn1` [Betahistine mesylate], for which the glomerular separation in test [1] was found to be 0.815 ± 0.39. The same compound yielded a glomerular width in test [2] of 1.06 ± 0.034. In addition, the “fraction of imaged embryos annotated” value in test [3] came to 0.833. Further, the “pronephric angle neck segment” value in test [4] came to 0.9697 ± 0.0079.

The compound `CCn1cc(C(=O)O)c(=O)c2cc(F)c(N3CCNCC3)nc21` [Enoxacin] registered a glomerular separation in test [1] of 0.719 ± 0.29. The glomerular width in test [2] came to 0.9596 ± 0.0034. The “fraction of imaged embryos annotated” value in test [3] was 0.727. The “pronephric angle neck segment” value in test [4] was found to be 1.06 ± 0.017.

Turning to `Nc1nc2ccc(OC(F)(F)F)cc2s1` [Riluzole hydrochloride], the glomerular separation in test [1] was 0.834 ± 0.22. In test [2], this compound yielded a glomerular width of 0.964 ± 0.02. Also, the “fraction of imaged embryos annotated” value in test [3] is 0.833. Further, the “pronephric angle neck segment” value in test [4] came out at 1.036 ± 0.0021.

Turning to `C[C@@H]1C[C@H]2[C@@H]3C[C@H](F)C4=CC(=O)C=C[C@]4(C)[C@@]3(Cl)[C@@H](O)C[C@]2(C)[C@H]1C(=O)COC(=O)C(C)(C)C` [Clocortolone pivalate], in test [1], the glomerular separation was determined as 1.59 ± 0.52. Further, the glomerular width in test [2] came to 1.26 ± 0.019. Further, the “fraction of imaged embryos annotated” value in test [3] came out at 0.167. The “pronephric angle neck segment” value in test [4] was 1.077 ± 0.009.

On to `CC1(C)O[C@@H]2[C@@H](CO[C@@]3(COS(N)(=O)=O)OC(C)(C)O[C@@H]23)O1` [Topiramate], for which the glomerular separation in test [1] is 1.18 ± 0.51. In test [2], the glomerular width was found to be 1.086 ± 0.0046. In addition, the “fraction of imaged embryos annotated” value in test [3] came out at 0.583. Further, the “pronephric angle neck segment” value in test [4] came to 1 ± 0.025.

In test [1], `CN1CCC[C@@H]1CCO[C@](C)(c1ccccc1)c1ccc(Cl)cc1` [Clemastine fumarate] had a glomerular separation of 0.925 ± 0.57. This compound returned a glomerular width in test [2] of 1.01 ± 0.058. The “fraction of imaged embryos annotated” value in test [3] turned out to be 0.818. For the same compound, the “pronephric angle neck segment” value in test [4] stood at 0.9686 ± 0.0025.

As to `CC(=O)Oc1cc(C(F)(F)F)ccc1C(=O)O` [Triflusal], in test [1], the glomerular separation came out at 1.26 ± 0.59. Also, the glomerular width in test [2] was determined as 0.901 ± 0.012. Also, in test [3], the “fraction of imaged embryos annotated” value is 0.917. Moreover, the “pronephric angle neck segment” value in test [4] was 1.02 ± 0.031.

In test [1], `CC(C)(C)C(=O)OCOC(=O)[C@@H]1N2C(=O)[C@@H](NC(=O)[C@H](N)c3ccccc3)[C@H]2SC1(C)C` [Pivampicillin] came in with a glomerular separation of 1.14 ± 0.47. In test [2], this compound had a glomerular width of 1 ± 0.011. Also, in test [3], the “fraction of imaged embryos annotated” value came out at 1. Further, the “pronephric angle neck segment” value in test [4] stood at 0.9619 ± 0.0073.

`COc1ccc(/C=C/C(=O)Nc2ccccc2C(=O)O)cc1OC` [Tranilast] displayed a glomerular separation in test [1] of 2.14 ± 1.2. The compound also had a glomerular width in test [2] of 1.08 ± 0.049. In test [3], the “fraction of imaged embryos annotated” value is 0.583. In test [4], the “pronephric angle neck segment” value was 1.139 ± 0.0021.

In the case of `CN1CCC(=C2c3ccccc3C=Cc3ccccc32)CC1` [Cyproheptadine hydrochloride], the glomerular separation in test [1] worked out at 1.28 ± 0.31. The glomerular width in test [2] is 0.94 ± 0.06. Besides, the “fraction of imaged embryos annotated” value in test [3] turned out to be 0.667. The “pronephric angle neck segment” value in test [4] was determined as 1.2 ± 0.081.

In turn, `CC[N+](C)(C)Cc1ccccc1Br` [Bretylium tosylate] yielded a glomerular separation in test [1] of 0.631 ± 0.23. In addition, the glomerular width in test [2] came to 0.9664 ± 0.0094. For the same compound, the “fraction of imaged embryos annotated” value in test [3] worked out at 1. In test [4], the “pronephric angle neck segment” value is 0.982 ± 0.028.

In the case of `OC(Cn1cncn1)(Cn1cncn1)c1ccc(F)cc1F` [Fluconazole], the glomerular separation in test [1] was determined as 1.11 ± 0.31. In test [2], this compound showed a glomerular width of 0.967 ± 0.095. In test [3], the “fraction of imaged embryos annotated” value came out at 0.917. Further, in test [4], the “pronephric angle neck segment” value turned out to be 0.978 ± 0.021.
